Reference: PubChem BioAssay AID1159580 (chemical genetic matrix, 2015)
The whole screen tested about 5,500 compounds, of which about 2,000 (36%) were called active. About 18% were inconclusive and are not listed. Cut-off read from the data, not from the text of the source: active = normalized growth mostly below about 0.91 (no sharp cut-off); inconclusive = no clear call, values can overlap the other calls; inactive = mostly above about 0.92. Some of the results follow.

Assay: chemical genetic growth profiling, strain panel (AID 1159580);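 note: tested at 20 µM; growth read once vehicle control cultures reached saturation at 30 °C; 1 = growth at the plate median or of vehicle wells; lower values mean less growth of the strain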
Settings: S. cerevisiae deletion strains, growth OD

Measured: normalized growth

CC(=O)O[C@H]1CCC2(C)C3=C(CCC2C1(C)C)[C@@]1(C)CC[C@@H](C(C)CCC=C(C)C)[C@]1(C)CC3 (some centres not stated)
active: locus YIR030C, strain dcg1, active compounds read low 1.08 [resistant] | locus YKL009W, strain mrt4, active compounds read low 0.846 | locus YLR371W, strain rom2, active compounds read low 1.1 [resistant]
inactive: locus YAL021C, strain ccr4, active compounds read low 1.02 | locus YAL026C, strain drs2, active compounds read low 1.03 | locus YAL030W, strain snc1, active compounds read low 1.03 | locus YBL061C, strain skt5, active compounds read low 1.04 | locus YBR009C, strain hhf1, active compounds read low 1.03 | locus YBR021W, strain FUR4, active compounds read low 0.912 | locus YBR023C, strain chs3, active compounds read low 1.03 | locus YBR171W, strain sec66, active compounds read low 1.05 | locus YBR229C, strain ROT2, active compounds read low 1.04 | locus YBR231C, strain swc5, active compounds read low 1.04 | locus YBR279W, strain paf1, active compounds read low 1.02 | locus YCL011C, strain gbp2, active compounds read low 1.04 | locus YCL016C, strain dcc1, active compounds read low 1.03 | locus YCL029C, strain bik1, active compounds read low 1.01 | locus YCL061C, strain MRC1, active compounds read low 1.04 | locus YCL069W, strain vba3, active compounds read low 1.03 | locus YCR088W, strain abp1, active compounds read low 1.03 | locus YDL005C, strain med2, active compounds read low 1.03 | locus YDL035C, strain GPR1, active compounds read low 0.911 | locus YDL040C, strain nat1, active compounds read low 1.03 | locus YDL074C, strain BRE1, active compounds read low 0.973 | locus YDL101C, strain DUN1, active compounds read low 1.02 | locus YDL185W, strain tfp1, active compounds read low 1.05 | locus YDL192W, strain arf1, active compounds read low 1.03 | locus YDR001C, strain nth1, active compounds read low 1.03 | locus YDR069C, strain doa4, active compounds read low 1.03 | locus YDR101C, strain arx1, active compounds read low 1.02 | locus YDR137W, strain rgp1, active compounds read low 1.02 | locus YDR150W, strain NUM1, active compounds read low 1.05 | locus YDR159W, strain sac3, active compounds read low 1.07 | locus YDR162C, strain NBP2, active compounds read low 1.01 | locus YDR195W, strain ref2 1.03 | locus YDR297W, strain sur2, active compounds read low 1.03 | locus YDR318W, strain mcm21, active compounds read low 1.02 | locus YDR334W, strain swr1, active compounds read low 1.04 | locus YDR335W, strain msn5, active compounds read low 1.02 | locus YDR388W, active compounds read low 1.06 | locus YDR392W, strain spt3, active compounds read low 1.04 | locus YDR502C, strain sam2, active compounds read low 1.01 | locus YEL003W, strain gim4, active compounds read low 1.02 | locus YEL037C, strain rad23, active compounds read low 1.02 | locus YEL061C, strain CIN8 (second series), active compounds read low 1.03 | locus YEL061C, strain CIN8, active compounds read low 1.04 | locus YER015W, strain faa2, active compounds read low 1.03 | locus YER016W, strain bim1, active compounds read low 1.04 | locus YER110C, active compounds read low 1.06 | locus YER111C, strain swi4, active compounds read low 1.04 | locus YER155C, strain BEM2 (second series), active compounds read low 1.04 | locus YER155C, strain BEM2, active compounds read low 1.03 | locus YER167W, strain BCK2, active compounds read low 1.03 | locus YFR010W, strain ubp6, active compounds read low 1.03 | locus YGL078C, strain dbp3, active compounds read low 0.932 | locus YGL086W, strain mad1, active compounds read low 1.02 | locus YGL167C, strain pmr1, active compounds read low 1.04 | locus YGL173C, strain kem1, active compounds read low 1.02 | locus YGL227W, strain vid30, active compounds read low 1.03 | locus YGL240W, strain doc1, active compounds read low 1.03 | locus YGL248W, strain PDE1, active compounds read low 1 | locus YGL253W, strain hxk2, active compounds read low 1.02 | locus YGR078C, strain PAC10, active compounds read low 1 | locus YGR135W, strain pre9, active compounds read low 1 | locus YGR229C, strain SMI1, active compounds read low 0.963 | locus YGR252W, strain gcn5, active compounds read low 0.884 | locus YHR013C, strain ard1, active compounds read low 1.08 | locus YHR027C, strain rpn1, active compounds read low 1.02 | locus YHR079C, strain IRE1 (second series), active compounds read low 1.06 | locus YHR094C, strain hxt1, active compounds read low 1.06 | locus YHR129C, strain ARP1, active compounds read low 1.04 | locus YHR142W, strain chs7, active compounds read low 1.04 | locus YHR200W, strain rpn10, active compounds read low 1.03 | locus YIL066C, strain RNR3, active compounds read low 1.02 | locus YIL073C, strain SPO22, active compounds read low 1.06 | locus YIL125W, strain kgd1, active compounds read low 1.01 | locus YJL092W, strain hpr5, active compounds read low 1.03 | locus YJL095W, strain BCK1 (second series), active compounds read low 1.03 | locus YJL095W, strain BCK1, active compounds read low 1.03 | locus YJL115W, strain asf1, active compounds read low 1.04 | locus YJL129C, strain trk1, active compounds read low 1.07 | locus YJL134W, strain LCB3, active compounds read low 1.04 | locus YJL154C, strain vps35, active compounds read low 1.03 | locus YJL164C, strain tpk1, active compounds read low 1.02 | locus YJL166W, strain qcr8, active compounds read low 1.03 | locus YJL168C, strain set2, active compounds read low 1.06 | locus YJL187C, strain SWE1 (second series), active compounds read low 0.989 | locus YJL187C, strain SWE1, active compounds read low 1.01 | locus YJR043C, strain POL32, active compounds read low 0.941 | locus YJR075W, strain HOC1, active compounds read low 1.04 | locus YKL068W, active compounds read low 1.04 | locus YKL085W, strain MDH1 (second series), active compounds read low 1.03 | locus YKL085W, strain MDH1, active compounds read low 1.03 | locus YKL160W, strain elf1, active compounds read low 1.02 | locus YKR001C, strain vps1, active compounds read low 0.997 | locus YKR026C, strain gcn3, active compounds read low 1.04 | locus YKR091W, strain srl3, active compounds read low 1.03 | locus YLL001W, strain dnm1, active compounds read low 1.03 | locus YLL026W, active compounds read low 1.02 | locus YLL041C, strain sdh2, active compounds read low 1.05 | locus YLR027C, strain aat2, active compounds read low 1.04 | locus YLR039C, strain RIC1, active compounds read low 1.08 | locus YLR058C, strain SHM2, active compounds read low 1.01 | locus YLR102C, strain apc9, active compounds read low 1.05 | locus YLR221C, strain rsa3, active compounds read low 1.03 | locus YLR258W, strain gsy2, active compounds read low 1.04 | locus YLR262C, strain YPT6 (second series), active compounds read low 1.02 | locus YLR262C, strain YPT6, active compounds read low 0.994 | locus YLR268W, strain sec22, active compounds read low 1.02 | locus YLR320W, strain mms22, active compounds read low 1.05 | locus YLR330W, strain CHS5, active compounds read low 1.03 | locus YLR342W, strain FKS1 (second series), active compounds read low 0.953 | locus YLR342W, strain FKS1, active compounds read low 1.04 | locus YLR357W, strain rsc2, active compounds read low 1.04 | locus YLR370C, strain arc18, active compounds read low 1.02 | locus YLR384C, strain iki3, active compounds read low 1.05 | locus YLR418C, strain cdc73, active compounds read low 1.09 | locus YML016C, strain PPZ1, active compounds read low 1.05 | locus YML032C, strain rad52, active compounds read low 0.994 | locus YML120C, strain ndi1, active compounds read low 1.03 | locus YML124C, strain tub3, active compounds read low 1.06 | locus YMR058W, strain fet3, active compounds read low 1.03 | locus YMR078C, strain ctf18, active compounds read low 1.08 | locus YMR125W, strain sto1, active compounds read low 1.03 | locus YMR129W, active compounds read low 1.03 | locus YMR205C, strain PFK2, active compounds read low 1.04 | locus YMR223W, strain ubp8, active compounds read low 1.01 | locus YMR231W, strain pep5, active compounds read low 1 | locus YMR307W, strain GAS1, active compounds read low 0.972 | locus YNL067W, strain RPL9B, active compounds read low 0.969 | locus YNL071W, strain lat1, active compounds read low 1.03 | locus YNL209W, strain ssb2, active compounds read low 1.04 | locus YNL233W, strain BNI4, active compounds read low 1.04 | locus YNL248C, strain rpa49, active compounds read low 1.02 | locus YNL250W, strain rad50, active compounds read low 1.04 | locus YNL271C, strain bni1, active compounds read low 1.05 | locus YNL298W, strain CLA4, active compounds read low 0.986 | locus YNL307C, strain MCK1, active compounds read low 1.07 | locus YNL322C, strain KRE1 (second series), active compounds read low 1.03 | locus YNR049C, strain mso1, active compounds read low 1.03 | locus YNR052C, strain pop2, active compounds read low 0.99 | locus YOL012C, strain htz1 1.57 | locus YOL147C, strain pex11, active compounds read low 1.05 | locus YOR001W, strain rrp6, active compounds read low 1.01 | locus YOR061W, strain CKA2, active compounds read low 0.996 | locus YOR069W, strain VPS5, active compounds read low 1.03 | locus YOR070C, strain gyp1, active compounds read low 1.01 | locus YOR080W, strain dia2, active compounds read low 1.02 | locus YOR083W, strain WHI5, active compounds read low 1.01 | locus YOR106W, strain vam3, active compounds read low 1 | locus YOR136W, strain idh2, active compounds read low 1.04 | locus YOR144C, strain elg1, active compounds read low 1.04 | locus YOR184W, strain ser1, active compounds read low 0.926 | locus YOR265W, strain rbl2, active compounds read low 1.03 | locus YOR270C, strain vph1, active compounds read low 0.999 | locus YOR290C, strain snf2, active compounds read low 1.02 | locus YOR316C, strain cot1, active compounds read low 1.06 | locus YPL051W, strain arl3, active compounds read low 1.01 | locus YPL078C, strain atp4, active compounds read low 1.02 | locus YPL106C, strain sse1, active compounds read low 1.09 | locus YPL240C, strain hsp82, active compounds read low 1.03 | locus YPL241C, strain CIN2, active compounds read low 1.05 | locus YPR119W, strain clb2, active compounds read low 1.06 | locus YPR141C, strain kar3, active compounds read low 1.08 | locus YPR163C, strain tif3, active compounds read low 1.04 | locus YPR167C, strain met16, active compounds read low 1.03 | strain wtn01, active compounds read low 0.997
